# PubChem BioAssay AID651610 (Broad Institute, 2012)
# Several values for one entry are separate records, joined by “and”; a condition that tells them apart may be missing. Identical values can stand only once. The whole screen tested about 360,000 compounds, of which about 3,900 (1.1%) were called active. The sample holds actives, similar compounds and a random draw of the others, so the mix is not that of the screen. Values without a mark were called inactive.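 Rule for the calls: active = mean replicate inhibition score of at least 50 and every replicate individually at or above 50; inconclusive = only one of the two criteria met; inactive = mean below 50 and not all replicates reaching 50.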
# Test: blockers of JRFL envelope-mediated fusion – HeLa-JRFL effector, CEM21 target cells, luciferase, primary screen (AID 651610);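 note: 0% = plate neutral controls and 100% = maraviroc near 300 nM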
# Conditions: HeLa-JRFL Env/CEM21 cell fusion, active compounds read high
compound,measurement,setting,value
Cc1ccc(S(=O)(=O)N(C)C[C@H]2Oc3ccc(NS(C)(=O)=O)cc3CC(=O)N([C@@H](C)CO)C[C@H]2C)cc1,inhibition,at 16.7 µM unless noted,-22.8%
COc1ccc(C(C)(C)C)cc1NC(=O)CN(C)C1=NS(=O)(=O)c2ccccc21,inhibition,at 16.7 µM unless noted,64.3% [at 12.3 µM] (active)
Cc1cccc(C)c1-n1nnnc1C(CCc1ccccc1)N1CCN(C/C=C/c2ccccc2)CC1 (stereo unspecified),inhibition,at 16.7 µM unless noted,-59.3% [at 12.3 µM]
C[C@H]1CCCCO[C@@H](CN(C)C(=O)Nc2ccccc2)[C@@H](C)CN([C@@H](C)CO)C(=O)c2cc(NC(=O)Nc3ccc(F)cc3)ccc2O1,inhibition,at 16.7 µM unless noted,-14%
COc1ccc(CCN2C(=O)C(C)=C(C)C2=O)cc1OC,inhibition,at 16.7 µM unless noted,-2.55% [at 12.3 µM]
CN1CCn2cnc(C(=O)NCC(=O)OC(C)(C)C)c2C1=O,inhibition,at 16.7 µM unless noted,2.91% [at 12.3 µM]
Cn1c(CNC(=O)c2ccco2)nnc1SCC(=O)N1CCN(c2ccccc2)CC1,inhibition,at 16.7 µM unless noted,-10.4% [at 12.3 µM]
CC(C)(C)OC(=O)CNC(=O)c1[nH]cnc1C(=O)N[C@@H](Cc1ccccc1)C(=O)OCc1ccccc1,inhibition,at 16.7 µM unless noted,6.73% [at 12.3 µM]
COCC#Cc1ccc2c(c1)O[C@H](CN(C)C(=O)C1CCOCC1)[C@@H](C)CN([C@@H](C)CO)S2(=O)=O,inhibition,at 16.7 µM unless noted,-8.26%
Cn1c(Cc2cccc3ccccc23)nnc1SCC(=O)N1CCN(c2cccc(Cl)c2)CC1,inhibition,at 16.7 µM unless noted,94.5% [at 12.3 µM] (active)
CC(C)NC(=O)N(C)C[C@@H]1Oc2ccc(NC(=O)Cn3cnnn3)cc2CC(=O)N([C@H](C)CO)C[C@H]1C,inhibition,at 16.7 µM unless noted,13.5%
C[C@@H]1Cn2cnc(C(=O)Nc3ccc(CNC(=O)OC(C)(C)C)cc3)c2C(=O)N1,inhibition,at 16.7 µM unless noted,58.6% [at 12.3 µM] (active)
Cc1sc2nc(SCCO)n(-c3ccccc3)c(=O)c2c1C,inhibition,at 16.7 µM unless noted,14.7% [at 12.3 µM]
COc1cccc(/C=C2\SC(=S)N(CCCC(=O)N3CCOCC3)C2=O)c1,inhibition,at 16.7 µM unless noted,2.26% [at 12.3 µM]
COc1ccccc1S(=O)(=O)N[C@@H]1CC[C@@H](CCNC(=O)C2CCCCC2)O[C@@H]1CO,inhibition,at 16.7 µM unless noted,-6.59%
COc1ccc(/C=N/N(C)C2=NS(=O)(=O)c3ccccc32)cc1OC,inhibition,at 16.7 µM unless noted,1.34% [at 12.3 µM]
C[C@@H]1CN([C@@H](C)CO)C(=O)Cc2cc(NC(=O)C3CCCCC3)ccc2O[C@@H]1CN(C)CC1CCCCC1,inhibition,at 16.7 µM unless noted,-8.61%
Cc1ccc(S(=O)(=O)NCC[C@H]2CC[C@@H](NC(=O)C3CCOCC3)[C@@H](CO)O2)cc1,inhibition,at 16.7 µM unless noted,5.57%
O=C(Nc1ccc(F)cc1)N[C@H]1C=C[C@@H](CC(=O)N2CCOCC2)O[C@H]1CO,inhibition,at 16.7 µM unless noted,-5.7%
Cc1noc(C)c1S(=O)(=O)N(C)C[C@H]1OCCCC[C@H](C)Oc2ccc(NC(=O)c3ccccc3)cc2C(=O)N([C@@H](C)CO)C[C@H]1C,inhibition,at 16.7 µM unless noted,-37.3%
C[C@@H]1CN([C@H](C)CO)S(=O)(=O)c2ccc(-c3ccncc3)cc2O[C@@H]1CN(C)C(=O)Nc1ccc(C(F)(F)F)cc1,inhibition,at 16.7 µM unless noted,27.4%
C[C@@H]1CN([C@@H](C)CO)S(=O)(=O)c2ccc(C#Cc3ccncc3)cc2O[C@@H]1CN(C)S(=O)(=O)c1ccccc1,inhibition,at 16.7 µM unless noted,19.4%
C[C@H](CO)N1C[C@H](C)[C@H](CN(C)S(=O)(=O)c2ccccc2)Oc2cc(Br)ccc2S1(=O)=O,inhibition,at 16.7 µM unless noted,78% (active)
C[C@@H]1CN([C@@H](C)CO)S(=O)(=O)c2ccc(Br)cc2O[C@H]1CN(C)S(=O)(=O)c1ccccc1,inhibition,at 16.7 µM unless noted,18.6%
C[C@@H]1CN([C@@H](C)CO)S(=O)(=O)c2ccc(-c3cccc(F)c3)cc2O[C@@H]1CN(C)S(=O)(=O)c1ccccc1,inhibition,at 16.7 µM unless noted,92.8% (active)
C[C@H]1CN([C@@H](C)CO)S(=O)(=O)c2ccc(-c3cccc(F)c3)cc2O[C@@H]1CN(C)C,inhibition,at 12.3 µM,0.788%
same,inhibition,at 16.7 µM,-8.73% and -21.2%
C[C@@H]1CN([C@H](C)CO)S(=O)(=O)c2ccc(-c3cccc(F)c3)cc2O[C@H]1CN(C)S(=O)(=O)c1ccc(F)cc1,inhibition,at 16.7 µM unless noted,30%
Cc1ccc(-c2ccc3c(c2)O[C@H](CN(C)C(=O)Nc2ccc(C(F)(F)F)cc2)[C@@H](C)CN([C@H](C)CO)S3(=O)=O)cc1,inhibition,at 16.7 µM unless noted,57.4% (active)
Cc1ccc(-c2ccc3c(c2)O[C@H](CN(C)C(=O)Nc2ccccc2)[C@@H](C)CN([C@@H](C)CO)S3(=O)=O)cc1,inhibition,at 16.7 µM unless noted,-12.9%
CC(=O)N(C)C[C@H]1Oc2cc(C#Cc3ccccc3F)ccc2S(=O)(=O)N([C@@H](C)CO)C[C@H]1C,inhibition,at 16.7 µM unless noted,17.7%
COc1cccc(NC(=O)N(C)C[C@H]2OCc3ccccc3-c3ccccc3C(=O)N([C@H](C)CO)C[C@@H]2C)c1,inhibition,at 16.7 µM unless noted,17.7%
C[C@@H]1CN([C@H](C)CO)C(=O)Cc2cc(NC(=O)NC3CCCCC3)ccc2O[C@H]1CN(C)Cc1ccc(Cl)c(Cl)c1,inhibition,at 16.7 µM unless noted,-10.2%
CC(C)CC#Cc1ccc2c(c1)O[C@@H](CN(C)C(=O)Nc1ccccc1F)[C@@H](C)CN([C@@H](C)CO)S2(=O)=O,inhibition,at 16.7 µM unless noted,9.38%
CN(C)C=NC(=O)c1cccn1-c1ncc(C(F)(F)F)cc1Cl,inhibition,at 16.7 µM unless noted,8.04% [at 12.3 µM]
O=c1[nH]c2cccnc2n(CCNc2ncc(C(F)(F)F)cc2Cl)c1=O,inhibition,at 16.7 µM unless noted,-11.9% [at 12.3 µM]
CCC(=O)N(C)C(c1ccccc1Cl)c1nnnn1-c1c(C)cccc1C (stereo unspecified),inhibition,at 16.7 µM unless noted,68.5% [at 12.3 µM] (active)
CCOC(=O)N1CCN(C(c2ccnc3ccccc23)c2nnnn2-c2c(C)cccc2C)CC1 (stereo unspecified),inhibition,at 16.7 µM unless noted,14.5% [at 12.3 µM]
C=CCOc1ccc(/C=C2\SC(=S)N(CCC(=O)O)C2=O)cc1,inhibition,at 16.7 µM unless noted,60.7% [at 12.3 µM] (active)
C/C=C/c1cnc2c(c1)C(=O)N([C@@H](C)CO)C[C@H](C)[C@@H](CN(C)C(=O)C1CC1)O2,inhibition,at 16.7 µM unless noted,10.3%
CCCN1C(=O)c2[nH]nc(-c3ccccc3)c2C1c1ccccc1 (stereo unspecified),inhibition,at 16.7 µM unless noted,-22.9% [at 12.3 µM]
COc1ccc(CN(C)C[C@H]2Oc3c(NC(=O)Nc4ccccc4)cccc3C(=O)N([C@@H](C)CO)C[C@@H]2C)cc1,inhibition,at 16.7 µM unless noted,6.99%
Cc1cc(C)cc(OCC(=O)NCc2cc(C)nc3ccccc23)c1,inhibition,at 16.7 µM unless noted,31.3% [at 12.3 µM]
CN(C(=O)c1cccc([N+](=O)[O-])c1)c1ccccc1C(=O)NCc1ccccc1,inhibition,at 16.7 µM unless noted,29.4% [at 12.3 µM]
Cc1cc(CNC(=O)c2cccc([N+](=O)[O-])c2)c2ccccc2n1,inhibition,at 16.7 µM unless noted,60.8% [at 12.3 µM] (active)
CO[C@@H]1CN(C)C(=O)c2ccc(NC(=O)c3cccc(Oc4ccccc4)c3)cc2OC[C@H](C)NC[C@@H]1C,inhibition,at 16.7 µM unless noted,12.8%
Cc1ccc(NC(=O)c2nc[nH]c2C(=O)N[C@@H](CCCCNC(=O)OC(C)(C)C)C(=O)OC(C)(C)C)cc1,inhibition,at 16.7 µM unless noted,32.1% [at 12.3 µM]
COc1ccc(CCN2C(=O)c3[nH]nc(-c4ccccc4O)c3C2c2ccc(C)cc2)cc1OC (stereo unspecified),inhibition,at 16.7 µM unless noted,101% [at 12.3 µM] (active)
O=C(C[C@@H]1CC[C@@H]2[C@H](COC[C@H](O)CN2C(=O)c2cccnc2)O1)NC1Cc2ccccc2C1,inhibition,at 16.7 µM unless noted,-0.583%
C[C@@H]1CN([C@@H](C)CO)C(=O)c2cc(NS(=O)(=O)c3cccs3)ccc2O[C@H]1CN(C)CC1CCCCC1,inhibition,at 16.7 µM unless noted,-17.2%
COc1ccccc1-c1cnc2c(c1)C(=O)N([C@@H](C)CO)C[C@H](C)[C@@H](CN(C)C(C)=O)O2,inhibition,at 16.7 µM unless noted,0.851%
O=C(CCN1CCCCC1)N[C@@H]1C=C[C@@H](CC(=O)N2CCC(Cc3ccccc3)CC2)O[C@H]1CO,inhibition,at 16.7 µM unless noted,3.09%
C[C@H](NC(=O)c1nc[nH]c1C(=O)NCC(=O)OC(C)(C)C)C(=O)OCc1ccccc1,inhibition,at 16.7 µM unless noted,-4.51% [at 12.3 µM]
C[C@@H]1CCCCO[C@H](CN(C)Cc2ccc(C(F)(F)F)cc2)[C@H](C)CN([C@@H](C)CO)C(=O)c2cc(N(C)C)ccc2O1,inhibition,at 16.7 µM unless noted,6.26%
COCCNC(=O)CSc1nc2sccc2c(=O)n1-c1ccccc1,inhibition,at 16.7 µM unless noted,-8.5% [at 12.3 µM]
COc1cccc(/C=N/Nc2ncc(C(F)(F)F)cc2Cl)c1O,inhibition,at 16.7 µM unless noted,74.7% [at 12.3 µM] (active)
Cc1cccc(NC(=O)c2nc[nH]c2C(=O)NCC(=O)OCc2ccccc2)c1,inhibition,at 16.7 µM unless noted,55.2% [at 12.3 µM] (active)
Cc1cc2nnc(SCC(=O)N3CCN(c4ccccc4)CC3)n2c(N)n1,inhibition,at 16.7 µM unless noted,-38.7% [at 12.3 µM]
CC1(C)Cc2c(sc3nc(SCC(=O)NCc4ccccc4)n(-c4ccccc4)c(=O)c23)CS1,inhibition,at 16.7 µM unless noted,138% [at 12.3 µM] (active)
CNS(=O)(=O)c1cccc(C(=O)NC2CCCc3ccccc32)c1 (stereo unspecified),inhibition,at 16.7 µM unless noted,15.1% [at 12.3 µM]
CSCCC(NS(=O)(=O)c1ccc2c(c1)oc(=O)n2C)C(=O)NCc1ccccc1 (stereo unspecified),inhibition,at 16.7 µM unless noted,-4.2% [at 12.3 µM]
COc1ccc(/C=C2\SC(=S)N(CCC(=O)N3CCOCC3)C2=O)cc1OC,inhibition,at 16.7 µM unless noted,6.28% [at 12.3 µM]
COc1ccc(S(=O)(=O)Nc2ccc3c(c2)C(=O)N([C@H](C)CO)C[C@@H](C)[C@@H](CN(C)CC2CCCCC2)OCCCC[C@@H](C)O3)cc1,inhibition,at 16.7 µM unless noted,-26.3%
C=CCOCCN(C)C1=NS(=O)(=O)c2ccccc21,inhibition,at 16.7 µM unless noted,1.56% [at 12.3 µM]
O=C(CN1CCOCC1)N[C@H]1CC[C@@H](CCNS(=O)(=O)c2ccccc2F)O[C@H]1CO,inhibition,at 16.7 µM unless noted,21.8%
CSCCC(NS(=O)(=O)c1ccc2c(c1)oc(=O)n2C)C(=O)NC1CCCc2ccccc21 (stereo unspecified),inhibition,at 16.7 µM unless noted,87% [at 12.3 µM] (active)
